Source: the supplement of paper PMC6555819

Experiments:
Experiment in all cases: PBM binding z-score (relative to random genomic background probes); higher = stronger binding; sequences stand for … in GC…GCGATTGACAGCGTAGAATGAAGG
[1] = tested on: FXR:RXRa (NR concentration 270 nM, RXRa partner concentration 90 nM)
Summary of the method: (§1)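 Scanned fluorescence from custom Agilent 4×180K protein-binding microarrays was regression-normalized. Binding z-scores use random background probes as reference. Ligand-free nuclear receptor dimers were incubated on the arrays for 1 h and detected with antibodies against each partner (one per run).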

[2] = tested on: LXRa:RXRa (NR concentration 270 nM, RXRa partner concentration 90 nM)
Summary of the method: as §1

[3] = tested on: LXRa homodimer (NR concentration 270 nM)
Summary of the method: as §1

[4] = tested on: LXRb:RXRa (NR concentration 270 nM, RXRa partner concentration 90 nM)
Summary of the method: as §1

[5] = tested on: LXRb homodimer (NR concentration 270 nM)
Summary of the method: as §1

[6] = tested on: PPARa:RXRa (NR concentration 270 nM, RXRa partner concentration 90 nM)
Summary of the method: as §1

[7] = tested on: PPARg:RXRa (NR concentration 180 nM, RXRa partner concentration 90 nM)
Summary of the method: as §1

[8] = tested on: PPARg:RXRa 270nM:90nM, anti-RXR (NR concentration 270 nM, RXRa partner concentration 90 nM)
Summary of the method: as §1

[9] = tested on: PPARg:RXRa 30nM:10nM, anti-RXR (NR concentration 30 nM, RXRa partner concentration 10 nM)
Summary of the method: as §1

[10] = tested on: PPARg:RXRa 90nM:30nM, anti-RXR (NR concentration 90 nM, RXRa partner concentration 30 nM)
Summary of the method: as §1

Sequence: GGAACGAGTGCATTCGAGTTGATAGCATGGCGAT
- PBM binding z-score [1]: -0.159
- PBM binding z-score [2]: 0.374
- PBM binding z-score [3]: -0.89
- PBM binding z-score [4]: -0.659
- PBM binding z-score [5]: -1.1
- PBM binding z-score [6]: -0.426
- PBM binding z-score [7]: 0.302
- PBM binding z-score [8]: -0.652
- PBM binding z-score [9]: -0.79
- PBM binding z-score [10]: -1.09

Sequence: GCTTACGGGGCAAAGGTTATAGCATGAATAGAAT
- PBM binding z-score [1]: 2.32
- PBM binding z-score [2]: 2.71
- PBM binding z-score [3]: 0.016
- PBM binding z-score [4]: 3.48
- PBM binding z-score [5]: 0.208
- PBM binding z-score [6]: 5.38
- PBM binding z-score [7]: 8.91
- PBM binding z-score [8]: 8.3
- PBM binding z-score [9]: 7.37
- PBM binding z-score [10]: 9.06

Sequence: GCTAGTTGGTCACTAAAAGGTCACACACCGGTCG
- PBM binding z-score [1]: 3.49
- PBM binding z-score [2]: 4.28
- PBM binding z-score [3]: 4.38
- PBM binding z-score [4]: 4.27
- PBM binding z-score [5]: 0.864
- PBM binding z-score [6]: 4.44
- PBM binding z-score [7]: 2
- PBM binding z-score [8]: 3.69
- PBM binding z-score [9]: 0.993
- PBM binding z-score [10]: 2.6

Sequence: CGTCCAAGTTCATAGGAGGTCAGTGAAGACAGAT
- PBM binding z-score [1]: 5.25
- PBM binding z-score [2]: 6.43
- PBM binding z-score [3]: 3.8
- PBM binding z-score [4]: 4.3
- PBM binding z-score [5]: 0.586
- PBM binding z-score [6]: 3.83
- PBM binding z-score [7]: 1.6
- PBM binding z-score [8]: 2.43
- PBM binding z-score [9]: 0.744
- PBM binding z-score [10]: 1.47

Sequence: ATCGAAAGGTCGTTAGGTGAGTATACAGAAAGGC
- PBM binding z-score [1]: 3.98
- PBM binding z-score [2]: 3.54
- PBM binding z-score [3]: 0.592
- PBM binding z-score [4]: 3.08
- PBM binding z-score [5]: 1.11
- PBM binding z-score [6]: 4.25
- PBM binding z-score [7]: 2.59
- PBM binding z-score [8]: 3.29
- PBM binding z-score [9]: 1.33
- PBM binding z-score [10]: 2.27

Sequence: CAAACAGGGTCAGCTAGGCCAGAGTAGGGACGGC
- PBM binding z-score [1]: 4.65
- PBM binding z-score [2]: 2.73
- PBM binding z-score [3]: -0.316
- PBM binding z-score [4]: 2.21
- PBM binding z-score [5]: 0.0212
- PBM binding z-score [6]: 4.47
- PBM binding z-score [7]: 3.5
- PBM binding z-score [8]: 3.57
- PBM binding z-score [9]: 0.838
- PBM binding z-score [10]: 2.35

Sequence: ACTCAAAGTTCACTAGGTAACGTAAGATTCAGCT
- PBM binding z-score [1]: 5.32
- PBM binding z-score [2]: 5.16
- PBM binding z-score [3]: 3.54
- PBM binding z-score [4]: 3.55
- PBM binding z-score [5]: 1.83
- PBM binding z-score [6]: 4.73
- PBM binding z-score [7]: 5.15
- PBM binding z-score [8]: 5.21
- PBM binding z-score [9]: 2.16
- PBM binding z-score [10]: 4.22

Sequence: TCGTATAGGTAAACAGGTGAAAGTCCGTAAGTTA
- PBM binding z-score [1]: 1.19
- PBM binding z-score [2]: 0.963
- PBM binding z-score [3]: 0.191
- PBM binding z-score [4]: 0.852
- PBM binding z-score [5]: 0.0957
- PBM binding z-score [6]: 1.95
- PBM binding z-score [7]: 1.46
- PBM binding z-score [8]: 2.64
- PBM binding z-score [9]: 2.92
- PBM binding z-score [10]: 2.76

Sequence: CAGCCTAGGTAAGGGCCAGTATAGGAGGAACGTT
- PBM binding z-score [1]: -0.618
- PBM binding z-score [2]: -0.931
- PBM binding z-score [3]: -0.62
- PBM binding z-score [4]: -1.05
- PBM binding z-score [5]: -1.17
- PBM binding z-score [6]: -0.738
- PBM binding z-score [7]: -0.026
- PBM binding z-score [8]: -0.51
- PBM binding z-score [9]: -0.469
- PBM binding z-score [10]: -0.635

Sequence: TCTTGTAGATCAACAGGAGGTTAAGACAGATCGA
- PBM binding z-score [1]: 0.088
- PBM binding z-score [2]: 1.15
- PBM binding z-score [3]: -0.145
- PBM binding z-score [4]: 0.737
- PBM binding z-score [5]: -0.342
- PBM binding z-score [6]: 1.3
- PBM binding z-score [7]: 0.205
- PBM binding z-score [8]: 1.36
- PBM binding z-score [9]: 2.4
- PBM binding z-score [10]: 2.07

Sequence: CAAACTAGGTCACGAAAGGACAAAGTCGAATGAC
- PBM binding z-score [1]: 5.05
- PBM binding z-score [2]: 6.1
- PBM binding z-score [3]: 1.25
- PBM binding z-score [4]: 4.08
- PBM binding z-score [5]: 0.368
- PBM binding z-score [6]: 5.41
- PBM binding z-score [7]: 9.21
- PBM binding z-score [8]: 7.34
- PBM binding z-score [9]: 5.83
- PBM binding z-score [10]: 7.48

Sequence: GCTAGCAGGCCATTTGGGTCACTCAATGACGGGC
- PBM binding z-score [1]: 0.232
- PBM binding z-score [2]: -0.126
- PBM binding z-score [3]: -0.618
- PBM binding z-score [4]: -0.0783
- PBM binding z-score [5]: -0.885
- PBM binding z-score [6]: 1.34
- PBM binding z-score [7]: 0.697
- PBM binding z-score [8]: 0.632
- PBM binding z-score [9]: -0.477
- PBM binding z-score [10]: -0.0514

Sequence: CTCGAAAGGTCGTGCCCAGGTGAGTATACCAAAC
- PBM binding z-score [1]: 5.26
- PBM binding z-score [2]: 3.99
- PBM binding z-score [3]: 0.422
- PBM binding z-score [4]: 3.22
- PBM binding z-score [5]: 0.542
- PBM binding z-score [6]: 4.81
- PBM binding z-score [7]: 2.54
- PBM binding z-score [8]: 3.88
- PBM binding z-score [9]: 1.14
- PBM binding z-score [10]: 2.23

Sequence: TCTTGTTGGTCAAAGGTCACACACTCGAAATGCG
- PBM binding z-score [1]: 5.68
- PBM binding z-score [2]: 5.8
- PBM binding z-score [3]: 4.46
- PBM binding z-score [4]: 5.63
- PBM binding z-score [5]: 2.85
- PBM binding z-score [6]: 6.46
- PBM binding z-score [7]: 10.7
- PBM binding z-score [8]: 9.31
- PBM binding z-score [9]: 9.15
- PBM binding z-score [10]: 10

Sequence: CCAGACAGGTGAAAGGTAACTCTGTCTGGTACGC
- PBM binding z-score [1]: 0.257
- PBM binding z-score [2]: 1.07
- PBM binding z-score [3]: -0.318
- PBM binding z-score [4]: 0.89
- PBM binding z-score [5]: -0.274
- PBM binding z-score [6]: 3.45
- PBM binding z-score [7]: 5.57
- PBM binding z-score [8]: 6.03
- PBM binding z-score [9]: 4.71
- PBM binding z-score [10]: 5.8

Sequence: ATCTCTAGGTAAAGGTAGTTCAGTGAATGCAAAT
- PBM binding z-score [1]: 0.462
- PBM binding z-score [2]: 2.47
- PBM binding z-score [3]: 0.775
- PBM binding z-score [4]: 0.88
- PBM binding z-score [5]: 0.769
- PBM binding z-score [6]: 1.08
- PBM binding z-score [7]: 0.966
- PBM binding z-score [8]: 2.17
- PBM binding z-score [9]: 0.811
- PBM binding z-score [10]: 1.4

Sequence: CATACAGGGTTAGCTAGGCCAGAGTAGGGACGGC
- PBM binding z-score [1]: 0.0541
- PBM binding z-score [2]: 0.22
- PBM binding z-score [3]: -0.431
- PBM binding z-score [4]: -0.176
- PBM binding z-score [5]: -0.302
- PBM binding z-score [6]: 0.689
- PBM binding z-score [7]: 0.625
- PBM binding z-score [8]: 0.647
- PBM binding z-score [9]: -0.0439
- PBM binding z-score [10]: 0.397

Sequence: TCATATCGGTAAATGCTAGGTGAAAGTCCGATCT
- PBM binding z-score [1]: 0.228
- PBM binding z-score [2]: 0.361
- PBM binding z-score [3]: 0.17
- PBM binding z-score [4]: 0.39
- PBM binding z-score [5]: 0.0158
- PBM binding z-score [6]: 0.778
- PBM binding z-score [7]: 0.243
- PBM binding z-score [8]: 2.06
- PBM binding z-score [9]: 3.69
- PBM binding z-score [10]: 2.84

Sequence: ATATGTATGTTATCGGGTCATTCAGTTTGCGCAT
- PBM binding z-score [1]: 1.97
- PBM binding z-score [2]: 2.23
- PBM binding z-score [3]: 0.86
- PBM binding z-score [4]: 2.38
- PBM binding z-score [5]: 1.09
- PBM binding z-score [6]: 3.32
- PBM binding z-score [7]: 2.67
- PBM binding z-score [8]: 2.71
- PBM binding z-score [9]: 0.938
- PBM binding z-score [10]: 2.09

Sequence: CGAACTAGGTCATCGACAGGACAGTGAATAGTAA
- PBM binding z-score [1]: 3.83
- PBM binding z-score [2]: 2.6
- PBM binding z-score [3]: 0.8
- PBM binding z-score [4]: 2.02
- PBM binding z-score [5]: -0.0443
- PBM binding z-score [6]: 4.87
- PBM binding z-score [7]: 8.03
- PBM binding z-score [8]: 6.6
- PBM binding z-score [9]: 3.86
- PBM binding z-score [10]: 5.7

Sequence: TAGCCTAGGTCGTTGGGCCAGTATAGTACGCATC
- PBM binding z-score [1]: 0.234
- PBM binding z-score [2]: -0.0129
- PBM binding z-score [3]: -0.222
- PBM binding z-score [4]: 0.178
- PBM binding z-score [5]: -0.371
- PBM binding z-score [6]: 0.544
- PBM binding z-score [7]: 0.271
- PBM binding z-score [8]: 0.0972
- PBM binding z-score [9]: -0.401
- PBM binding z-score [10]: -0.153

Sequence: GCTTGTAGATCAAGATTAAGAAAGACTAAGCTAA
- PBM binding z-score [1]: -0.857
- PBM binding z-score [2]: -0.792
- PBM binding z-score [3]: -0.561
- PBM binding z-score [4]: -0.525
- PBM binding z-score [5]: -0.737
- PBM binding z-score [6]: -0.32
- PBM binding z-score [7]: 0.226
- PBM binding z-score [8]: -0.333
- PBM binding z-score [9]: -0.252
- PBM binding z-score [10]: -0.334

Sequence: CCTTACGGGTCACGAGGTTATAACACGACGAGCG
- PBM binding z-score [1]: 6.57
- PBM binding z-score [2]: 4.63
- PBM binding z-score [3]: 0.527
- PBM binding z-score [4]: 4.2
- PBM binding z-score [5]: -0.0357
- PBM binding z-score [6]: 6.03
- PBM binding z-score [7]: 7.47
- PBM binding z-score [8]: 6.56
- PBM binding z-score [9]: 3.19
- PBM binding z-score [10]: 5.53

Sequence: CCTACTGGGCCAAAAAGGTCTTTGATGCCGATAA
- PBM binding z-score [1]: -0.753
- PBM binding z-score [2]: -0.556
- PBM binding z-score [3]: -0.512
- PBM binding z-score [4]: -0.343
- PBM binding z-score [5]: -1.15
- PBM binding z-score [6]: 0.669
- PBM binding z-score [7]: 0.196
- PBM binding z-score [8]: 1.01
- PBM binding z-score [9]: -0.425
- PBM binding z-score [10]: 0.203
